The panel holds about 83,000 compounds, 20% with a hit somewhere; the sample as a whole holds those more often.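 48-hour exposure, single concentration, 96-well plates; percent growth endpoint where 0 means no net growth. Active: below 10.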 Unmarked numbers belong to inactive results. The source made the active and inactive calls.
tested on: MDA-MB-468 breast; assay: NCI-60 one-dose screen, 48 h (100 = growth as untreated, 0 = no growth, -100 = all killed); conditions: 10 µM unless noted

| Structure (SMILES) | growth |
| --- | --- |
| CN(C)CCNc1ccc2ncc(C#Cc3cncc(C(=O)Nc4ccc(CN5CCN(C)CC5)c(C(F)(F)F)c4)c3)n2n1 | -67.9% (active) |
| Nc1c(S(=O)(=O)O)cc2c3c(cccc13)C(=O)OC2=O | 85.9% |
| CCCCCc1ccc(S(=O)(=O)Nc2cccc(-c3csc(NC(=O)CCCCCN4CCN(C)CC4)n3)c2)cc1 | 79% |
| Cc1nc2cc(Nc3nc(N4CCCCC4)nc(N4CCOCC4)n3)ccc2n1Cc1ccccc1 | 70.1% |
| c1cc[n+](Cc2c3ccccc3cc3c2ccc2ccccc23)cc1 | -40.5% (active) |
| CCCCCCCCn1cc(C2=C(c3coc4ccc(OC)cc34)C(=O)NC2=O)c2ccccc21 | 103% |
| COc1cc(NC2CCC(=O)N2c2ccc(Cl)cc2Cl)cc(OC)c1OC (centres undefined) | 110% |
| COc1cccc(-c2nc3sccn3c2-c2ccnc(NCCNS(=O)(=O)c3c(Cl)cccc3Cl)c2)c1 | 56.8% |
| O=[N+]([O-])c1ccc(C(Br)c2ccc([N+](=O)[O-])cc2)cc1 | 112% |
| O=C1Nc2ccccc2C12CC(c1ccc(Cl)cc1)=NN2 (centres undefined) | 110% |
| Cc1ccc(C(CC(=O)O)c2c(C)[nH][nH]c2=O)cc1 (centres undefined) | 101% |
| Nc1cc(-c2ccncc2)c[nH]c1=O | 117% |
| Cc1nc(-c2cc3ccccc3oc2=O)ccc1C(=O)/C=C/c1ccc(Cl)c(Cl)c1 | 110% |
| CCNC(=O)Oc1ccc(/C(=C(/CC)Cc2ccccc2)c2ccc(OCCN3CCOCC3)cc2)cc1 | 46.1% |
